Hits are enriched below; roughly 6.8% of the tested compounds scored in any of these assays.
C diff growth: C. difficile growth inhibition. Clostridium difficile clinical isolate growth, OD600, 24 h; stronger effect = lower value. growth activity, negative = inhibition, % at 16 µg/mL (by protocol). actives 0.25% (n = 86,000). AID 1259249;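 active = mean growth activity at or below -80% and every replicate also at or below -80%; inconclusive = mean at or below -80% but some replicate above -80%; inactive = mean growth activity above -80%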;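 note: 0% = DMSO wells and -100% = levofloxacin 16 µg/mL wells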
Pf Dd2 inh: P. falciparum Dd2 growth inhibition; SYBR Green, 72 h; stronger effect = lower value; activity change, % at 10 µM; actives 2.3% (n = 94,000); AID 1159554; in the data active = activity change below about -80%; inconclusive = no clear call, values can overlap the other calls
T cruzi growth-1: inhibitors of T. cruzi proliferation; inhibition, % at 8.34 µM; T. cruzi beta-gal in NIH3T3, GalScreen luminescence, 90 h; actives 5.9% (n = 77,000);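 active = mean inhibition above about 93%, with at least 55% of replicates each passing it, limit read from the data, passing the limit was not always enough; inconclusive = only one of those two conditions holds; inactive = neither condition holds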
T cruzi growth-2: inhibitors of T. cruzi proliferation | shares compounds with T cruzi growth-1 | T. cruzi beta-gal in NIH3T3, GalScreen luminescence, 90 h | inhibition, % at 8.35 µM | actives 72% (n = 5,600);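 active = mean replicate inhibition above about 95% and at least 55% of replicates individually reaching it, limit read from the data; inconclusive = only one of the two criteria is met; inactive = neither criterion is met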
T cruzi growth-3: Trypanosoma cruzi proliferation inhibition. shares compounds with T cruzi growth-1. inhibition, % at 2.09 µM. actives 21% (n = 5,600). T. cruzi beta-gal in NIH3T3, GalScreen luminescence, 90 h. AID 651740;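 active = mean inhibition above about 95%, with at least 55% of replicates also reaching it, limit read from the data; inconclusive = meets just one of the two conditions; inactive = meets neither condition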;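 note: plate controls were neutral control median for no effect and positive control median for full effect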
NIH3T3 tox: NIH/3T3 (mouse) viability loss; shares compounds with T cruzi growth-1; NIH/3T3 viability, CellTiter-Glo ATP luminescence, 90 h; cytotoxicity (signal decrease), % at 8.35 µM; actives 14% (n = 5,600);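 active = mean signal decrease across replicates above about 35% based on untreated-well scatter, with enough replicates individually passing, limit read from the data; inconclusive = no rule stated though some were filed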;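 note: 0% = median of neutral control wells and 100% = median of positive control wells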
3T3 cytotox 2: NIH/3T3 (mouse) viability loss. NIH/3T3 viability, CellTiter-Glo ATP luminescence, 90 h. shares compounds with T cruzi growth-1. actives 56% (n = 5,600). inhibition, % at 24.9 µM. AID 651744;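 active = mean loss of cell viability signal at or above a set limit, and enough replicates individually reaching it; inconclusive = meets only the mean limit or only the replicate share; inactive = meets neither condition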;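 note: 0% = median of neutral control wells and 100% = median of positive control wells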
An asterisk follows results filed as active.

What do the screens show for `C[C@@H](O)C#Cc1cnc2c(c1)C(=O)N([C@@H](C)CO)C[C@H](C)[C@H](CN(C)Cc1cccc(F)c1)O2`?
C diff growth: -1.2; Pf Dd2 inh: 13.3; T cruzi growth-1: 12.9

Results for C[C@H]1CN([C@@H](C)CO)S(=O)(=O)c2ccc(C#Cc3cccnc3)cc2O[C@H]1CN(C)CC1CC1 ?
Pf Dd2 inh: -73.1; T cruzi growth-1: -1.1

Results for O=S(=O)(Cc1ccccc1)N1CCCCN2[C@@H](CO)[C@@H](c3ccc(C#Cc4ccccc4)cc3)[C@@H]2C1 ?
C diff growth: 38.7; Pf Dd2 inh: -53.6; T cruzi growth-1: -11.6

How did C[C@@H]1CCCCO[C@H](CN(C)S(=O)(=O)c2cccs2)[C@@H](C)CN([C@H](C)CO)C(=O)c2cc(NS(=O)(=O)c3cccs3)ccc2O1 do in these assays?
C diff growth: -1.2; Pf Dd2 inh: -28.2; T cruzi growth-1: -33.4

How did COCC#Cc1cnc2c(c1)C(=O)N([C@@H](C)CO)C[C@H](C)[C@H](CN(C)Cc1ccc3c(c1)OCO3)O2 do in these assays?
C diff growth: 5.7; Pf Dd2 inh: 6.6

What do the screens show for `C[C@@H]1CN([C@@H](C)CO)C(=O)c2cccc(NC(=O)c3cnccn3)c2O[C@@H]1CN(C)Cc1ccc2c(c1)OCO2`?
C diff growth: 1.6; Pf Dd2 inh: -32.8; T cruzi growth-1: 96.8*; T cruzi growth-2: 52.3; T cruzi growth-3: 5.4; NIH3T3 tox: 29.3; 3T3 cytotox 2: 50.5*

Results for C[C@@H]1CN([C@@H](C)CO)C(=O)c2c(c3ccccc3n2C)-c2ccccc2CO[C@@H]1CN(C)Cc1cccnc1 ?
C diff growth: 0.3; Pf Dd2 inh: -54.0; T cruzi growth-1: 135.3*; T cruzi growth-2: 99.1*; T cruzi growth-3: 13.1; NIH3T3 tox: 19.0; 3T3 cytotox 2: 69.0*

Results for C[C@@H]1CCCCO[C@@H](CN(C)S(=O)(=O)c2ccc(F)cc2)[C@@H](C)CN([C@H](C)CO)C(=O)c2cc(NS(=O)(=O)c3ccccc3)ccc2O1 ?
C diff growth: -2.6; Pf Dd2 inh: -7.2; T cruzi growth-1: -5.1

Results for C[C@H]1CN([C@@H](C)CO)C(=O)c2cccc(NS(=O)(=O)c3ccccc3)c2O[C@@H]1CN(C)Cc1ccncc1 ?
C diff growth: -2.5; Pf Dd2 inh: -14.2; T cruzi growth-1: -36.9

What do the screens show for `O=C(c1ccncc1)N1CC(=O)N2[C@H](CO)[C@H](c3ccc(/C=C/c4ccccc4)cc3)[C@@H]2C1`?
C diff growth: -8.6; Pf Dd2 inh: -23.4

How did CCN(C[C@@H]1N[C@H](CO)[C@@H]1c1ccccc1)C(=O)c1ccccc1 do in these assays?
C diff growth: 0.0; Pf Dd2 inh: -25.3; T cruzi growth-1: -22.4

Results for C[C@H]1CN([C@@H](C)CO)S(=O)(=O)c2ccc(C3=CCCCC3)cc2O[C@@H]1CN(C)C(=O)C1CCCCC1 ?
C diff growth: 6.6; Pf Dd2 inh: -36.5; T cruzi growth-1: 120.8*; T cruzi growth-2: 103.0*; T cruzi growth-3: 98.8*; NIH3T3 tox: -12.2; 3T3 cytotox 2: 105.0*

How did C[C@H]1CN([C@@H](C)CO)C(=O)c2cccc(NC(=O)c3ccncc3)c2O[C@H]1CN(C)Cc1ccc2c(c1)OCO2 do in these assays?
C diff growth: -0.7; Pf Dd2 inh: -2.5; T cruzi growth-1: 96.6*; T cruzi growth-2: 108.1*; T cruzi growth-3: 85.9; NIH3T3 tox: 3.2; 3T3 cytotox 2: inconclusive

Results for CC=Cc1ccc2n(c1=O)C[C@@H]1[C@@H](CO)[C@H](C(=O)NCC(F)(F)F)[C@H]2N1C(C)=O (mixture of isomers) ?
C diff growth: -2.6; Pf Dd2 inh: 2.1; T cruzi growth-1: -3.3

Results for COc1ccc(NC(=O)Nc2ccc3c(c2)C(=O)N([C@H](C)CO)C[C@@H](C)[C@H](CN(C)S(=O)(=O)c2ccc(OC)cc2)OCCCC[C@@H](C)O3)cc1 ?
C diff growth: 4.1; Pf Dd2 inh: -73.1; T cruzi growth-1: 105.0*; T cruzi growth-2: 108.8*; T cruzi growth-3: 49.0; NIH3T3 tox: -27.0; 3T3 cytotox 2: -16.9

How did COc1ccccc1C#Cc1ccc([C@@H]2[C@@H](C#N)N(C(=O)C3CCCCC3)[C@@H]2CO)cc1 do in these assays?
C diff growth: -3.1; Pf Dd2 inh: -51.2

How did Cc1noc(C)c1S(=O)(=O)Nc1ccc2c(c1)C(=O)N([C@@H](C)CO)C[C@@H](C)[C@@H](CN(C)Cc1ccc3c(c1)OCO3)OCCCC[C@H](C)O2 do in these assays?
C diff growth: 5.7; Pf Dd2 inh: -67.3; T cruzi growth-1: 66.2

Results for CCCC#Cc1ccc([C@@H]2[C@H]3CN(Cc4cccnc4)CCCCN3[C@H]2CO)cc1 ?
C diff growth: -3.0; Pf Dd2 inh: -8.2; T cruzi growth-1: 91.6

How did COc1ccc(-c2ccc3c(c2)O[C@H](CN(C)Cc2ccccc2C(=O)O)[C@H](C)CN([C@H](C)CO)S3(=O)=O)cc1 do in these assays?
C diff growth: -10.8; Pf Dd2 inh: -47.9; T cruzi growth-1: -28.9

What do the screens show for `CN(C)C(=O)c1ccc(-c2ccc([C@@H]3[C@H](CO)N4CCCCN(C(=O)C5CCCC5)C[C@@H]34)cc2)cc1`?
C diff growth: -5.6; Pf Dd2 inh: -28.5; T cruzi growth-1: 100.0*; T cruzi growth-2: 86.9; T cruzi growth-3: 85.8; NIH3T3 tox: 7.9; 3T3 cytotox 2: 14.9

How did O=S(=O)(Cc1ccccc1)N1CCCCN2[C@H](CO)[C@H](c3ccc(C#Cc4ccccc4)cc3)[C@@H]2C1 do in these assays?
C diff growth: -4.6; Pf Dd2 inh: -75.6; T cruzi growth-1: 106.2*; T cruzi growth-2: 103.5*; T cruzi growth-3: 107.9*; NIH3T3 tox: 18.2; 3T3 cytotox 2: 65.9*

How did O=S(=O)(c1ccc(F)cc1)N1CCCCN2[C@H](C1)[C@H](c1ccc(-c3ccccc3F)cc1)[C@@H]2CO do in these assays?
C diff growth: -1.9; Pf Dd2 inh: 1.1; T cruzi growth-1: 108.1*; T cruzi growth-2: 104.7*; T cruzi growth-3: 105.0*; NIH3T3 tox: 30.8; 3T3 cytotox 2: 101.7*

Results for CCCN(C)C[C@H]1Oc2cc(C3=CCCC3)ccc2S(=O)(=O)N([C@H](C)CO)C[C@H]1C ?
Pf Dd2 inh: -18.5; T cruzi growth-1: 0.6

How did Cn1cnc(S(=O)(=O)N2CCCCN3[C@H](CO)[C@H](c4ccc(C#CC5CC5)cc4)[C@H]3C2)c1 do in these assays?
Pf Dd2 inh: 15.6; T cruzi growth-1: 14.2

What do the screens show for `C[C@H]1CN([C@@H](C)CO)C(=O)c2c(c3ccccc3n2C)-c2ccccc2CO[C@@H]1CN(C)S(=O)(=O)c1ccc([N+](=O)[O-])cc1`?
C diff growth: 0.3; Pf Dd2 inh: -67.9

Screening results as filed in PubChem BioAssay.
